Records with an inconclusive call do not appear. Active and inactive are the calls of the source. Calls come from the whole dose curve; as a rule, active = well fitted curve in the direction sought with a large enough effect in the repeat runs; inconclusive = weak or mixed curves; inactive = no such curve, though single readings can be large; an effect the other way counts as inactive or inconclusive.
Legend:
[1] = A CellTox Green Cytotoxicity Assay to monitor cytotoxicity in HepG2 cells - 0 hour (AID 1224882); details: CellTox Green fluorescence; series mostly up to 76.8 µM; note: nearly all actives have a fitted effect of over 35% in size
In short: (§1)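 HepG2 cells were seeded together with the CellTox Green dye at 600 cells/well, left 5 h at 37 C/5% CO2, then given compounds in DMSO. Fluorescence from dye bound to dead-cell DNA was read repeatedly over 40 h of treatment at 37 C.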

[2] = A CellTox Green Cytotoxicity Assay to monitor cytotoxicity in HEK293 cells - 8 hour (AID 1224884); details: CellTox Green fluorescence; series mostly up to 76.8 µM; note: nearly all actives have a fitted effect of over 35% in size
In short: (§2)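 HEK293 cells premixed with CellTox Green dye were seeded at 600 cells/well and left 5 h at 37 C/5% CO2 before pin transfer of 23 nL compound in DMSO. Fluorescence from dye bound to dead-cell DNA was read during 40 h treatment.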

[3] = qHTS RealTime-Glo MT Cell Viability Assay in HepG2 cells - 16 hour (AID 1224885); details: RealTime-Glo luminescence; series mostly up to 76.8 µM; note: nearly all actives have a fitted effect of over 50% in size
In short: (§3)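 Compound treatment began 5 h after plating HepG2 cells (600/well) with NanoLuc luciferase and prosubstrate. Plates stayed at 37 C for 40 h; luminescence was captured at six time points, 0 h through 40 h.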

[4] = qHTS RealTime-Glo MT Cell Viability Assay in HEK293 cells - 24 hour (AID 1224886); details: RealTime-Glo luminescence; series mostly up to 76.8 µM; note: top concentration of the series differs between compounds; nearly all actives have a fitted effect of over 50% in size
In short: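 Quantitative high-throughput screen of the Tox21 10K library in HEK293: cells and RealTime-Glo reagents plated together, compound added at 5 h, luminescence monitored through 40 h at 37 C.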

[5] = qHTS RealTime-Glo MT Cell Viability Assay in HEK293 cells - 8 hour (AID 1224887); details: RealTime-Glo luminescence; series mostly up to 76.8 µM; note: top concentration of the series differs between compounds; nearly all actives have a fitted effect of over 50% in size
In short: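 HEK293 cells mixed with RealTime-Glo reagents (NanoLuc plus cell-permeant prosubstrate) at 600 cells/well, preincubated 5 h at 37 C/5% CO2, then given 23 nL compound in DMSO. Nonlytic luminescence from viable cells was read at 0, 8, 16, 24, 32 and 40 h.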

[6] = A CellTox Green Cytotoxicity Assay to monitor cytotoxicity in HEK293 cells - 16 hour (AID 1224888); details: CellTox Green fluorescence; series mostly up to 76.8 µM; note: nearly all actives have a fitted effect of over 35% in size
In short: as §2

[7] = qHTS RealTime-Glo MT Cell Viability Assay in HepG2 cells - 0 hour (AID 1224889); details: RealTime-Glo luminescence; series mostly up to 76.8 µM; note: nearly all actives have a fitted effect of over 50% in size
In short: as §3

[8] = A CellTox Green Cytotoxicity Assay to monitor cytotoxicity in HepG2 cells - 8 hour (AID 1224890); details: CellTox Green fluorescence; series mostly up to 76.8 µM; note: nearly all actives have a fitted effect of over 45% in size
In short: as §1

[9] = A CellTox Green Cytotoxicity Assay to monitor cytotoxicity in HepG2 cells - 32 hour (AID 1224883); details: CellTox Green fluorescence; series mostly up to 76.8 µM; note: nearly all actives have a fitted effect of over 50% in size
In short: as §1

Measured: Potency

CC(=O)OCCC(C)C
not listed: [9]
inactive: all other assays above

OCC(CO)(CO)CO
inactive: all assays above

CCCCCCCCO
inactive: all assays above

COc1c2ccoc2cc2oc(=O)ccc12
not listed: [9]
inactive: all other assays above

C1CCCNCC1
inactive: all assays above
